KCNQ2 enhance – potentiators of rat KCNQ2 potassium channel; CHO-K1 KCNQ2, FluxOR thallium flux fluorescence; stronger effect = higher value; B-score at 10 µM; 310,000 tested, 0.54% active; O88943; AID 2239;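 active = fluorescence ratio B-score at least 3 SD of library B-scores, with initial fluorescence B-score within 3 of them, cut at about 5.3 in these data; same plate scores as AID 2156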;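 note: B-score of peak minus minimum over baseline fluorescence ratio after K+ and Tl+ stimulus; positive B-score means potentiation of KCNQ2 with more thallium influx and brighter signal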
Target sequence (O88943 whole entry, looked up): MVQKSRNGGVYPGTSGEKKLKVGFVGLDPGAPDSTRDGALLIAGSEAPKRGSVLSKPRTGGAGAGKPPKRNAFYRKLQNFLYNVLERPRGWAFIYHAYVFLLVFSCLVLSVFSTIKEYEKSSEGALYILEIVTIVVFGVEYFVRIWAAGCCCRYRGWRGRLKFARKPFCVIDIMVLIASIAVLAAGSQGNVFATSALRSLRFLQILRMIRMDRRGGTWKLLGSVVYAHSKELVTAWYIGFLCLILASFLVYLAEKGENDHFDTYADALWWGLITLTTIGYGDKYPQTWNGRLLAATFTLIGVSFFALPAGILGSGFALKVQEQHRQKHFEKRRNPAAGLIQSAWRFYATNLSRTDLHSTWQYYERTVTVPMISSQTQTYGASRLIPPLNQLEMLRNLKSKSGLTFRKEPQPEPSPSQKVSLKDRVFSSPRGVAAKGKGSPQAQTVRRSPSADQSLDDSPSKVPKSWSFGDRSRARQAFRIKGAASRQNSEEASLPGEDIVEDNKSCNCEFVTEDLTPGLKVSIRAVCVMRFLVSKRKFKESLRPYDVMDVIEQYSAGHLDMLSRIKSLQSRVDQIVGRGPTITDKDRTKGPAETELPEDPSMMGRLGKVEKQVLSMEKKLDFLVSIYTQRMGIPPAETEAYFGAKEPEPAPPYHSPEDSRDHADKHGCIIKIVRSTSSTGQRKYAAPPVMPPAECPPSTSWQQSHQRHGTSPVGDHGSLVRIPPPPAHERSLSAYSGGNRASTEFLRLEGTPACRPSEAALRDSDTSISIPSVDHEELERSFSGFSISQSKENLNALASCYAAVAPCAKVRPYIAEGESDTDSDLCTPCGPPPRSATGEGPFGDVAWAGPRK
KCNQ2 inh – KCNQ2 (rat) channel inhibition | 310,000 tested, 1.1% active | AID 2156 | CHO-K1 KCNQ2, FluxOR thallium flux, 20 min; stronger effect = lower value | B-score at 10 µM | O88943;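 active = fluorescence ratio B-score at most minus 3 library SDs, with starting brightness B-score within 2 library SDs, cut at about -5.5 in these data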
Of the large screens only hits and unclear results are named; the others gave an inactive call. Hits are enriched below; roughly 1.6% of the tested compounds scored in any of these assays.

N/C(=N\OC(=O)c1cccc2ccccc12)c1ccc(Br)cc1	KCNQ2 inh -5.61
CCCCS(=O)CC(COC)OC(=O)c1ccccc1 (stereo not given)	none
CN1CCOc2ccc(S(=O)(=O)NCCc3ccc(Cl)cc3)cc21	KCNQ2 inh -6.7
CCC1=NN(C(=O)COc2ccccc2)C(O)(c2ccc(Br)cc2)C1 (stereo not given)	KCNQ2 inh -5.99
Cc1occc1C(=O)N1CCN(C(c2ccccc2)c2ccccc2)CC1	KCNQ2 inh -6.44
COc1ccc(C2CC(c3ccccc3)n3nc(NC(=O)c4cccs4)nc3N2)cc1 (stereo not given)	KCNQ2 inh -5.6
Cc1nn(C)cc1S(=O)(=O)Nc1ccccc1Br	none
c1ccc(-c2cc3c(N4CCN(c5ccccc5)CC4)ncnc3s2)cc1	KCNQ2 inh -7.7
CCn1ncc(NC(=S)NCCc2ccc(OC)c(OC)c2)c1C(N)=O	none (no result: KCNQ2 enhance)
COC(=O)c1cccc(N(CC(=O)NC2CCCCC2)C(=O)CNC(=O)c2cccs2)c1	none (no result: KCNQ2 enhance)
CC(C)NC(=O)c1onc(CSc2ccc(Cl)cc2)c1C(=O)NC(C)C	none (no result: KCNQ2 enhance)
N#CC(c1ccccc1)(c1ncc(C(F)(F)F)cc1Cl)N1CCOCC1 (stereo not given)	KCNQ2 inh -7
O=C(CSc1nc2ccccc2s1)N1c2ccccc2Sc2ccc(Cl)cc21	none (no result: KCNQ2 enhance)
O=S(=O)(c1cccs1)N1CCC(CO)(Cc2ccc(Cl)cc2)CC1	none
Clc1ccc(CN(Cc2ccccc2)C(c2cccs2)c2nnnn2C2CCCC2)cc1 (stereo not given)	none (no result: KCNQ2 enhance)
CCN(CCn1cccn1)C(=O)c1cc(COc2cc(C)ccc2C)on1	none (no result: KCNQ2 enhance)
CC1CCC(C(C)C)C(OC(=O)C2=C3c4ccccc4S(=O)(=O)N3CC2)C1 (stereo not given)	KCNQ2 inh -6.1
CSc1ccccc1NC(=S)NCc1ccc(Cl)cc1	none
CC(Nc1nc(-c2cccnc2)nc2ccccc12)c1ccc(F)cc1 (stereo not given)	none (no result: KCNQ2 enhance)
OCCN1CCN(CC(O)COc2ccc(C34CC5CC(CC(C5)C3)C4)cc2)CC1 (stereo not given)	KCNQ2 inh -7.1
COc1ccc(S(=O)(=O)N(CC(=O)N2CCN(C)CC2)c2ccc(C)cc2)cc1OC	none (no result: KCNQ2 enhance)
Cc1cccc2c(SCC(=O)NCC3CCCO3)nc(-c3ccc(F)cc3)nc12 (stereo not given)	none
Cc1ccc2c(c1)SC1=NC(c3ccccc3)(C(F)(F)F)NC(=O)N12 (stereo not given)	none (no result: KCNQ2 enhance)
COc1cc(N2C(=O)C=CC2=O)c(OC)cc1Cl	none
O=C(COc1ccc2c(c1)OCO2)NC12CC3CC(CC(C3)C1)C2	none (no result: KCNQ2 enhance)
CCN1CCN(C(=O)c2cnn3c(C(F)F)cc(-c4ccc(C)cc4)nc23)CC1	none
c1ccc(-c2cc3c(N4CCN(c5ncccn5)CC4)ncnc3s2)cc1	none (no result: KCNQ2 enhance)
COc1ccc(CCNC(=O)NC23CC4CC(CC(C4)C2)C3)cc1OC	none (no result: KCNQ2 enhance)
CN(C)C(CNc1ncnc2sccc12)c1cccs1 (stereo not given)	none
O=C(CN1CCCCCC1)Nc1ccccc1C(=O)Nc1ccccc1	none
CCOC(=O)/C(C(=O)Nc1ccccc1Cl)=C1/NC(C)(C)Cc2ccccc21	KCNQ2 inh -8.13
CCCCCn1c2c(c(=N)c3ccccc31)CCC2	none
Cc1ccc(NS(=O)(=O)c2ccc(-c3cnc(C4CC4)o3)cc2)cc1	none (no result: KCNQ2 enhance)
O=C(CN=C1NC(=O)C(c2ccccc2)(c2ccccc2)N1)NCc1ccc(F)cc1	none (no result: KCNQ2 enhance)
COc1ccc(-n2cc(-c3ccccc3)c3c(NN4CCOCC4)ncnc32)cc1	KCNQ2 inh -5.61
COc1ccccc1C(=O)NCCOc1ccc(C(C)(C)C)cc1	KCNQ2 inh -5.8
COc1ccc(C2CC(c3ccccc3)Nc3nc(NC(=O)c4cccs4)nn32)cc1 (stereo not given)	none
Cc1csc(-c2cnn(-c3ccccc3)c2NC(=O)c2ccc(C(F)(F)F)cc2)n1	KCNQ2 inh -5.91
O=C(O)CCC(=O)NNC(=O)CCC1CCCCC1	none
Cc1sc2nc3c(C(=O)N4CCCC4)cc(C(=O)c4ccccc4O)cn3c(=O)c2c1C	KCNQ2 inh -7.1
CCOC(=O)C1=C(C)N=c2s/c(=C\c3ccc(OCC(=O)O)cc3)c(=O)n2C1c1ccccc1OC (stereo not given)	none
COc1ccc(-c2nc(CS(=O)(=O)CC(=O)NCc3ccccc3Br)c(C)o2)cc1	KCNQ2 inh -7.75
CCN(C1CCCCC1)S(=O)(=O)c1cc2c3c(c1)CCN3C(=O)CC2	none (no result: KCNQ2 enhance)
CCCC1(c2ccccc2)NC(=O)N(CC(=O)Nc2cc(C)ccc2OC)C1=O (stereo not given)	none (no result: KCNQ2 enhance)
Cc1ccc(S(=O)(=O)N2CCC(=O)N(C(COCc3cccc(C)c3)Cc3ccccc3)CC2)cc1 (stereo not given)	KCNQ2 inh -6.45
CCCn1nnnc1NC(=O)c1cccs1	none
Cc1ccc(C)c(N2CCN(C(=O)c3ccc(CS(=O)(=O)c4ccccc4C)o3)CC2)c1	KCNQ2 inh -6.49
COc1ccc(OC)c(C(=O)NC2CCSc3ccccc32)c1 (stereo not given)	none (no result: KCNQ2 enhance)
CC(C)CN(CC(C)C)C1=N/C(=C\c2ccco2)C(=O)N1c1ccccc1	KCNQ2 inh -7.36
O=C(CCn1cnc(-c2ccccc2)c1-c1ccccc1)N/N=C/c1ccccc1O	none (no result: KCNQ2 enhance)
COc1ccc(NC(=S)N2CCNC(=O)C2CC(=O)Nc2ccc(C)cc2)cc1 (stereo not given)	none
COC(=O)NNC(=O)c1ccc(C(C)(C)C)cc1	none (no result: KCNQ2 enhance)
CCOC(=O)COc1c(OC)cc(Cl)cc1C1Nc2ccccc2C(=O)N1c1ccccc1 (stereo not given)	KCNQ2 inh -5.62
CC(=O)N(c1ccccc1C)C1CCCC1	none
NS(=O)(=O)c1ccc(CNC(=O)c2sccc2-c2ccccc2)cc1	none
O=C(NCCNC(=O)c1cc(Cl)ccc1Cl)c1ccccn1	none (no result: KCNQ2 enhance)
Cc1c(CCOC(=O)C2C3CC4CC(C3)CC2C4)sc[n+]1CC(=O)c1ccc(Br)cc1 (stereo not given)	KCNQ2 inh -7.2
O=C(NCc1cccs1)c1cc(-c2ccccc2)nc2ccccc12	none
CN(CCCN1c2ccccc2CCc2ccccc21)CC(=O)c1ccc(Cl)cc1	none (no result: KCNQ2 enhance)
CCOC(=O)c1ccc(N2C(=O)CC(NC3CCN(C(=O)c4ccc(F)cc4)CC3)C2=O)cc1 (stereo not given)	KCNQ2 inh -9.5
O=C(Nc1nc2ccc(F)cc2s1)C1=COCCO1	none (no result: KCNQ2 enhance)
O=S(=O)(c1ccc(Cl)cc1)N1CCCC1c1nc(-c2ccc(Cl)cc2)no1 (stereo not given)	none (no result: KCNQ2 enhance)
C=CCN1C(=O)C2(OCCCO2)c2cc(C)ccc21	none
CC1=NN(C(=O)c2ccc(Cn3nc(C)c(Br)c3C)cc2)C(O)(C(F)(F)F)C1 (stereo not given)	KCNQ2 enhance 13
Cc1cccc(-n2cc(CN(C)Cc3nccn3C)c(-c3cccc(F)c3)n2)c1	KCNQ2 inh -6.71
Cc1ccc(S(=O)(=O)Nc2c(C(=O)O)[nH]c3ccccc23)c(C)c1	none
COc1cc(CNC(C)(C)CO)cc(Br)c1OCc1ccccc1	none
O=C(Nc1cc2c3c(c1)CC(=O)N3CCC2)C1CC1	none (no result: KCNQ2 enhance)
COc1ccc(-c2c[n+]3c4n2CCCCC4=C(c2ccccc2)C3)cc1	KCNQ2 inh -6.2
CCn1c(NCc2cccc(OC)c2OC)nc2ccccc21	KCNQ2 inh -6.09
C=CCc1cc(Cl)ccc1OCCCNC(C)C	none
CC1(C)CC(NC(=O)c2cc(S(=O)(=O)N3CCOCC3)c(Cl)cc2Cl)CC(C)(C)N1	none
Cc1ccc(SC[C@H](c2ccccc2)N2CCN(CCc3ccccc3)CCC2=O)cc1	KCNQ2 inh -6.09
COc1cccc2cc(C(=O)c3ccc([N+](=O)[O-])cc3)oc12	none
CC(C)CC(C(=O)Nc1ccccc1)N1C(=O)C2C3C=CC(C3)C2C1=O (stereo not given)	none (no result: KCNQ2 enhance)
Cc1ccc(S(=O)(=O)N2CCC(=O)N(C(COCc3ccc(Cl)c(Cl)c3)Cc3ccccc3)CC2)cc1 (stereo not given)	none (no result: KCNQ2 enhance)
Cc1cc(C)nc(/N=C(\N)Nc2ccc(S(=O)(=O)Nc3nccc(C)n3)cc2)n1	none
